A number with no mark means an inactive call. Results filed as inconclusive are left out. A call without a number means that no potency is given here. Active and inactive are the calls of the source. Calls come from the whole dose curve.
molecular target: Acetylcholinesterase (Homo sapiens) (UniProt P22303); assay: Acetylcholinesterase (AChE) small molecule antagonists: enzyme-based qHTS assay (AID 1347397); conditions: Potency: AChE enzyme activity inhibition; outcome: AChE enzyme activity inhibition; series mostly up to 115 µM; note: nearly all actives have a fitted effect of over 55% in size
Sequence (P22303 whole entry, looked up): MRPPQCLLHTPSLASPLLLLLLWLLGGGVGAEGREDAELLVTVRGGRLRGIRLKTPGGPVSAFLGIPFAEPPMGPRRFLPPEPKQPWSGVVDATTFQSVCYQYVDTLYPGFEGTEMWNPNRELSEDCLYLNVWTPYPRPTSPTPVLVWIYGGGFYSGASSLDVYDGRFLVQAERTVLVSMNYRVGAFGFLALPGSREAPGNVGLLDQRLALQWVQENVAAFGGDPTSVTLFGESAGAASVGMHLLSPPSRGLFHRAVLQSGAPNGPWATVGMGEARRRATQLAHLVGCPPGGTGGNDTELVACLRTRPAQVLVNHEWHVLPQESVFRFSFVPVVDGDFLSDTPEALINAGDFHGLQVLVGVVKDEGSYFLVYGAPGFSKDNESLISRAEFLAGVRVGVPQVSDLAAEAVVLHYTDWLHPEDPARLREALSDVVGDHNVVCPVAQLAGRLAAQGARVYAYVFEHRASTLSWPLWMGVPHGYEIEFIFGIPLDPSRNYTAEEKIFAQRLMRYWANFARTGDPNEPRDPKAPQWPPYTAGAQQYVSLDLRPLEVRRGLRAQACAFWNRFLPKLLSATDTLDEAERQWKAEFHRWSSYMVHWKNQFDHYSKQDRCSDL
Summary of the method: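 Absorbance-based detection of thiocholine with DTNB served as the read-out. Recombinant human AChE was exposed to compound for 30 min at RT before a 10 min RT incubation with acetylthiocholine.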

| Structure (SMILES) | Potency | activity change, negative = inhibition |
| --- | --- | --- |
| CC(=O)S[C@H](C(=O)N[C@H]1Cc2ccccc2[C@H]2CCC[C@@H](C(=O)O)N2C1=O)C(C)C | inactive |  |
| CCOC(=O)OC(=O)OCC | inactive |  |
| Oc1cccc(O)c1O | inactive |  |
| Cc1ccccc1S | inactive |  |
| NC(=S)N/N=C/c1cccnc1 | inactive |  |
| C=CN1CCCCCC1=O | inactive |  |
| CC(C)NC(=O)c1ccc(C=O)cc1 | inactive |  |
| O=c1cc(-c2ccccc2)oc2ccc3ccccc3c12 | inactive |  |
| C#CC(O)C(CC)CCCC (configuration not stated) | inactive |  |
| CCOC(=N)CC(=O)OCC | inactive |  |
| C[C@@H]1CN(c2c(F)c(F)c3c(=O)c(C(=O)O)cn(C4CC4)c3c2F)C[C@H](C)N1 |  | -0.831% [at 23.6 µM] |
| CCCC(CC)CCCCCCCN (configuration not stated) | inactive |  |
| C=CCCCCCCCCC(=O)OCCCC | inactive |  |
| CC12CC3CC(C)(C1)CC(N)(C3)C2 | inactive |  |
| CC1=C2[C@H](/C=C(\C)C(=O)O)CC[C@@H](C)[C@H]2CC1 | inactive |  |
| COC(C)(C)CC(C)=O | inactive |  |
| Cc1nc(-c2ccccn2)ncc1C(=O)Nn1cc(C)c2cc(F)ccc21 | inactive |  |
| CCCCCCOC(=O)c1ccccc1 | inactive |  |
| COC(=O)CCSCCC(=O)OC | inactive |  |
| O=S(=O)(O)c1ccccc1/C=C/c1ccc(-c2ccc(/C=C/c3ccccc3S(=O)(=O)O)cc2)cc1 | inactive |  |

| Structure (SMILES) | Potency | activity change, negative = inhibition |
| --- | --- | --- |
| C=CC(=O)OCC1CCCO1 (configuration not stated) | inactive |  |
| Nc1ccc(S(=O)(=O)O)c(N)c1 | inactive |  |
| O=C(O)c1ccccc1-c1ccc(C(F)(F)F)cc1 | inactive |  |
| COc1ncnc(NS(=O)(=O)c2ccc(N)cc2)c1OC | inactive |  |
| O=Cc1ccc(F)c(Br)c1 | inactive |  |
| CCCCCCCCCCCl | inactive |  |
| C=CC(C)C#N (configuration not stated) | inactive |  |
| S=C(SSSSSSC(=S)N1CCCCC1)N1CCCCC1 |  | 0.13% [at 23.6 µM] |
| O=C1CC[C@@H](C(=O)O)N1 | inactive |  |
| CC(C)C(=O)O | inactive |  |
| COc1ccc(OC)c(Cl)c1 | inactive |  |
| [O-][n+]1ccc(Cl)cc1 | inactive |  |
| CCCC1CCCC(=O)O1 (configuration not stated) | inactive |  |
| Cc1c[nH]c(=S)[nH]c1=O | inactive |  |
| CCCCCCCCc1ccc(S(=O)(=O)O)cc1 | inactive |  |
| O=[Si]=O | inactive |  |
| O=C1CCC(=O)N1 | inactive |  |
| Cc1ncc([N+](=O)[O-])n1CC(C)O (configuration not stated) | inactive |  |
| CCO[Si](C)(C)OCC | inactive |  |

molecular target: Acetylcholinesterase (Homo sapiens) (UniProt P22303); assay: Acetylcholinesterase (AChE) small molecule antagonists: fluorescence cell-based qHTS assay (AID 1347398); conditions: SH-SY5Y cells; Potency: AChE activity; outcome: AChE activity; series mostly up to 115 µM; note: nearly all actives have a fitted effect of over 50% in size
Summary of the method: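 Fluorimetric cell-based assay: intact SH-SY5Y cells, 30 min compound preincubation at 37 C, acetylthiocholine substrate with thiol probe Thiolite Green, 40 min RT development, fluorescence 490/520 nm.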

| Structure (SMILES) | Potency | activity change, negative = inhibition |
| --- | --- | --- |
| CC(=O)S[C@H](C(=O)N[C@H]1Cc2ccccc2[C@H]2CCC[C@@H](C(=O)O)N2C1=O)C(C)C | inactive |  |
| CCOC(=O)OC(=O)OCC | inactive |  |
| Oc1cccc(O)c1O | inactive |  |
| Cc1ccccc1S | inactive |  |
| NC(=S)N/N=C/c1cccnc1 | inactive |  |
| C=CN1CCCCCC1=O | inactive |  |
| CC(C)NC(=O)c1ccc(C=O)cc1 | inactive |  |
| O=c1cc(-c2ccccc2)oc2ccc3ccccc3c12 | inactive |  |
| C#CC(O)C(CC)CCCC (configuration not stated) | inactive |  |
| CCOC(=N)CC(=O)OCC | inactive |  |
| C[C@@H]1CN(c2c(F)c(F)c3c(=O)c(C(=O)O)cn(C4CC4)c3c2F)C[C@H](C)N1 |  | 0.907% [at 23.8 µM] |
| CCCC(CC)CCCCCCCN (configuration not stated) | inactive |  |
| C=CCCCCCCCCC(=O)OCCCC | inactive |  |
| CC12CC3CC(C)(C1)CC(N)(C3)C2 | inactive |  |
| CC1=C2[C@H](/C=C(\C)C(=O)O)CC[C@@H](C)[C@H]2CC1 | inactive |  |
| COC(C)(C)CC(C)=O | inactive |  |
| Cc1nc(-c2ccccn2)ncc1C(=O)Nn1cc(C)c2cc(F)ccc21 | inactive |  |
| CCCCCCOC(=O)c1ccccc1 | inactive |  |
| COC(=O)CCSCCC(=O)OC | inactive |  |
| O=S(=O)(O)c1ccccc1/C=C/c1ccc(-c2ccc(/C=C/c3ccccc3S(=O)(=O)O)cc2)cc1 | inactive |  |

| Structure (SMILES) | Potency | activity change, negative = inhibition |
| --- | --- | --- |
| C=CC(=O)OCC1CCCO1 (configuration not stated) | inactive |  |
| Nc1ccc(S(=O)(=O)O)c(N)c1 | inactive |  |
| O=C(O)c1ccccc1-c1ccc(C(F)(F)F)cc1 | inactive |  |
| COc1ncnc(NS(=O)(=O)c2ccc(N)cc2)c1OC | inactive |  |
| O=Cc1ccc(F)c(Br)c1 | inactive |  |
| CCCCCCCCCCCl | inactive |  |
| C=CC(C)C#N (configuration not stated) | inactive |  |
| S=C(SSSSSSC(=S)N1CCCCC1)N1CCCCC1 |  | -3% [at 23.8 µM] |
| O=C1CC[C@@H](C(=O)O)N1 | inactive |  |
| CC(C)C(=O)O | inactive |  |
| COc1ccc(OC)c(Cl)c1 | inactive |  |
| [O-][n+]1ccc(Cl)cc1 | inactive |  |
| CCCC1CCCC(=O)O1 (configuration not stated) | inactive |  |
| Cc1c[nH]c(=S)[nH]c1=O | inactive |  |
| CCCCCCCCc1ccc(S(=O)(=O)O)cc1 | inactive |  |
| O=[Si]=O | inactive |  |
| O=C1CCC(=O)N1 | inactive |  |
| Cc1ncc([N+](=O)[O-])n1CC(C)O (configuration not stated) | inactive |  |
| CCO[Si](C)(C)OCC | inactive |  |

molecular target: Acetylcholinesterase (Homo sapiens) (UniProt P22303); assay: Acetylcholinesterase (AChE) small molecule antagonists: enzyme-based qHTS assay with human liver microsomes (AID 1347399); conditions: Potency: qHTS inhibition; outcome: qHTS inhibition; series mostly up to 115 µM; note: nearly all actives have a fitted effect of over 60% in size
Summary of the method: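 Recombinant human AChE (50 mU/mL in the enzyme mix) and human liver microsomes (0.25 mg/mL final) were preincubated with compound and NADPH (0.25 mg/mL final) for 30 min at 37 C. Acetylthiocholine/DTNB was then added; thiocholine was read colorimetrically after 10 min at room temperature.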

| Structure (SMILES) | Potency | activity change, negative = inhibition |
| --- | --- | --- |
| CC(=O)S[C@H](C(=O)N[C@H]1Cc2ccccc2[C@H]2CCC[C@@H](C(=O)O)N2C1=O)C(C)C | inactive |  |
| CCOC(=O)OC(=O)OCC | inactive |  |
| Oc1cccc(O)c1O | inactive |  |
| Cc1ccccc1S | inactive |  |
| NC(=S)N/N=C/c1cccnc1 | inactive |  |
| C=CN1CCCCCC1=O | inactive |  |
| CC(C)NC(=O)c1ccc(C=O)cc1 | inactive |  |
| O=c1cc(-c2ccccc2)oc2ccc3ccccc3c12 | inactive |  |
| C#CC(O)C(CC)CCCC (configuration not stated) | inactive |  |
| CCOC(=N)CC(=O)OCC | inactive |  |
| C[C@@H]1CN(c2c(F)c(F)c3c(=O)c(C(=O)O)cn(C4CC4)c3c2F)C[C@H](C)N1 |  | -1.43% [at 23.6 µM] |
| CCCC(CC)CCCCCCCN (configuration not stated) | inactive |  |
| C=CCCCCCCCCC(=O)OCCCC | inactive |  |
| CC12CC3CC(C)(C1)CC(N)(C3)C2 | inactive |  |
| CC1=C2[C@H](/C=C(\C)C(=O)O)CC[C@@H](C)[C@H]2CC1 | inactive |  |
| COC(C)(C)CC(C)=O | inactive |  |
| Cc1nc(-c2ccccn2)ncc1C(=O)Nn1cc(C)c2cc(F)ccc21 | inactive |  |
| CCCCCCOC(=O)c1ccccc1 | inactive |  |
| COC(=O)CCSCCC(=O)OC | inactive |  |
| O=S(=O)(O)c1ccccc1/C=C/c1ccc(-c2ccc(/C=C/c3ccccc3S(=O)(=O)O)cc2)cc1 | inactive |  |

| Structure (SMILES) | Potency | activity change, negative = inhibition |
| --- | --- | --- |
| C=CC(=O)OCC1CCCO1 (configuration not stated) | inactive |  |
| Nc1ccc(S(=O)(=O)O)c(N)c1 | inactive |  |
| O=C(O)c1ccccc1-c1ccc(C(F)(F)F)cc1 | inactive |  |
| COc1ncnc(NS(=O)(=O)c2ccc(N)cc2)c1OC | inactive |  |
| O=Cc1ccc(F)c(Br)c1 | inactive |  |
| CCCCCCCCCCCl | inactive |  |
| C=CC(C)C#N (configuration not stated) | inactive |  |
| S=C(SSSSSSC(=S)N1CCCCC1)N1CCCCC1 |  | -2.6% [at 23.6 µM] |
| O=C1CC[C@@H](C(=O)O)N1 | inactive |  |
| CC(C)C(=O)O | inactive |  |
| COc1ccc(OC)c(Cl)c1 | inactive |  |
| [O-][n+]1ccc(Cl)cc1 | inactive |  |
| CCCC1CCCC(=O)O1 (configuration not stated) | inactive |  |
| Cc1c[nH]c(=S)[nH]c1=O | inactive |  |
| CCCCCCCCc1ccc(S(=O)(=O)O)cc1 | inactive |  |
| O=[Si]=O | inactive |  |
| O=C1CCC(=O)N1 | inactive |  |
| Cc1ncc([N+](=O)[O-])n1CC(C)O (configuration not stated) | inactive |  |
| CCO[Si](C)(C)OCC | inactive |  |

Reference: PubChem BioAssay (Tox21)
